# Measurements reported in the supplement of paper PMC4466140.
# Tests used:
# Assay in all cases: SPOT peptide array binding signal intensity (averaged, normalized) (arbitrary units (background-subtracted, floor 0; scale differs between SH3 domains)); higher = stronger binding of the SH3 domain to the peptide
# [1] = target: AgAbp1
# Outline: (§1)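 Spot intensities were captured after detection with anti-GST antibody, an HRP-linked anti-mouse secondary and luminol, and quantified with Genespotter. The probes were GST-fused SH3 domains from four yeast species, produced in E. coli BL21(DE3), purified on glutathione Sepharose and incubated at 10 μg/ml overnight at 4°C on cellulose-bound synthetic 15-mer peptides with cysteines replaced by serines. Binding signal is the normalized, background-subtracted spot intensity averaged over replicates, and its arbitrary units differ between domains.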
# [2] = target: AgBbc1
# Outline: as §1
# [3] = target: AgBem1-D1
# Outline: as §1
# [4] = target: AgBzz1-D1
# Outline: as §1
# [5] = target: AgBzz1-D2
# Outline: as §1
# [6] = target: AgCyk3
# Outline: as §1
# [7] = target: AgFus1
# Outline: as §1
# [8] = target: AgHof1
# Outline: as §1
# [9] = target: AgHse1
# Outline: as §1
# [10] = target: AgLsb1
# Outline: as §1
# [11] = target: AgLsb4
# Outline: as §1
# [12] = target: AgMyo5
# Outline: as §1
# [13] = target: AgNbp2
# Outline: as §1
# [14] = target: AgRvs167
# Outline: as §1
# [15] = target: AgSho1
# Outline: as §1
# [16] = target: AgSla1-D1-D2
# Outline: as §1
# [17] = target: AgSla1-D3
# Outline: as §1
# [18] = target: CaAbp1-D1
# Outline: as §1
# [19] = target: CaAbp1-D2
# Outline: as §1
# [20] = target: CaBbc1
# Outline: as §1
# [21] = target: CaBem1-D1
# Outline: as §1
# [22] = target: CaBzz1-D1
# Outline: as §1
# [23] = target: CaBzz1-D2
# Outline: as §1
# [24] = target: CaCyk3
# Outline: as §1
# [25] = target: CaFus1
# Outline: as §1
# [26] = target: CaHof1
# Outline: as §1
# [27] = target: CaHse1
# Outline: as §1
# [28] = target: CaLsb1
# Outline: as §1
# [29] = target: CaLsb4
# Outline: as §1
# [30] = target: CaMyo5
# Outline: as §1
# [31] = target: CaNbp2
# Outline: as §1
# [32] = target: CaRvs167
# Outline: as §1
# [33] = target: CaRvs167-3
# Outline: as §1
# [34] = target: CaSho1
# Outline: as §1
# [35] = target: CaSla1-D1-D2
# Outline: as §1
# [36] = target: CaSla1-D3
# Outline: as §1
# [37] = target: ScAbp1
# Outline: as §1
# [38] = target: ScBbc1
# Outline: as §1
# [39] = target: ScBem1-D1
# Outline: as §1
# [40] = target: ScBzz1-D1
# Outline: as §1
# [41] = target: ScBzz1-D2
# Outline: as §1
# [42] = target: ScCyk3
# Outline: as §1
# [43] = target: ScFus1
# Outline: as §1
# [44] = target: ScHof1
# Outline: as §1
# [45] = target: ScHse1
# Outline: as §1
# [46] = target: ScLsb1
# Outline: as §1
# [47] = target: ScLsb2
# Outline: as §1
# [48] = target: ScLsb3
# Outline: as §1
# [49] = target: ScLsb4
# Outline: as §1
# [50] = target: ScMyo3
# Outline: as §1
# [51] = target: ScMyo5
# Outline: as §1
# [52] = target: ScNbp2
# Outline: as §1
# [53] = target: ScPex13
# Outline: as §1
# [54] = target: ScRvs167
# Outline: as §1
# [55] = target: ScSho1
# Outline: as §1
# [56] = target: ScSla1-D1-D2
# Outline: as §1
# [57] = target: ScSla1-D3
# Outline: as §1
# [58] = target: SpAbp1-D1
# Outline: as §1
# [59] = target: SpBbc1
# Outline: as §1
# [60] = target: SpBzz1-D1
# Outline: as §1
# [61] = target: SpBzz1-D2
# Outline: as §1
# [62] = target: SpCyk3
# Outline: as §1
# [63] = target: SpHof1
# Outline: as §1
# [64] = target: SpHof1-2
# Outline: as §1
# [65] = target: SpHof1-3
# Outline: as §1
# [66] = target: SpHse1
# Outline: as §1
# [67] = target: SpLsb1
# Outline: as §1
# [68] = target: SpLsb4
# Outline: as §1
# [69] = target: SpMyo1
# Outline: as §1
# [70] = target: SpNbp2
# Outline: as §1
# [71] = target: SpPex13
# Outline: as §1
# [72] = target: SpRvs167
# Outline: as §1
# [73] = target: SpSla1-D1-D2
# Outline: as §1
# [74] = target: SpSla1-D3
# Outline: as §1
binder,measurement,setting,value
VFQFQMPTTPISTKM,SPOT peptide array binding signal intensity,[1],≤ 0
same,SPOT peptide array binding signal intensity,[2],10
same,SPOT peptide array binding signal intensity,[3],132
same,SPOT peptide array binding signal intensity,[4],22.5
same,SPOT peptide array binding signal intensity,[5],9
same,SPOT peptide array binding signal intensity,[6],1
same,SPOT peptide array binding signal intensity,[7],346
same,SPOT peptide array binding signal intensity,[8],5
same,SPOT peptide array binding signal intensity,[9],428
same,SPOT peptide array binding signal intensity,[10],2
same,SPOT peptide array binding signal intensity,[11],≤ 0
same,SPOT peptide array binding signal intensity,[12],14.8
same,SPOT peptide array binding signal intensity,[13],344
same,SPOT peptide array binding signal intensity,[14],1.33
same,SPOT peptide array binding signal intensity,[15],251
same,SPOT peptide array binding signal intensity,[16],1.5
same,SPOT peptide array binding signal intensity,[17],3
same,SPOT peptide array binding signal intensity,[18],59
same,SPOT peptide array binding signal intensity,[19],116
same,SPOT peptide array binding signal intensity,[20],34
same,SPOT peptide array binding signal intensity,[21],111
same,SPOT peptide array binding signal intensity,[22],152
same,SPOT peptide array binding signal intensity,[23],101
same,SPOT peptide array binding signal intensity,[24],13
same,SPOT peptide array binding signal intensity,[25],820
same,SPOT peptide array binding signal intensity,[26],0.5
same,SPOT peptide array binding signal intensity,[27],303
same,SPOT peptide array binding signal intensity,[28],2.5
same,SPOT peptide array binding signal intensity,[29],407
same,SPOT peptide array binding signal intensity,[30],92.8
same,SPOT peptide array binding signal intensity,[31],985
same,SPOT peptide array binding signal intensity,[32],32.7
same,SPOT peptide array binding signal intensity,[33],4.5
same,SPOT peptide array binding signal intensity,[34],922
same,SPOT peptide array binding signal intensity,[35],404
same,SPOT peptide array binding signal intensity,[36],454
same,SPOT peptide array binding signal intensity,[37],4
same,SPOT peptide array binding signal intensity,[38],≤ 0
same,SPOT peptide array binding signal intensity,[39],1
same,SPOT peptide array binding signal intensity,[40],10
same,SPOT peptide array binding signal intensity,[41],25
same,SPOT peptide array binding signal intensity,[42],13
same,SPOT peptide array binding signal intensity,[43],327
same,SPOT peptide array binding signal intensity,[44],≤ 0
same,SPOT peptide array binding signal intensity,[45],254
same,SPOT peptide array binding signal intensity,[46],46.5
same,SPOT peptide array binding signal intensity,[47],≤ 0
same,SPOT peptide array binding signal intensity,[48],282
same,SPOT peptide array binding signal intensity,[49],124
same,SPOT peptide array binding signal intensity,[50],20.8
same,SPOT peptide array binding signal intensity,[51],8
same,SPOT peptide array binding signal intensity,[52],636
same,SPOT peptide array binding signal intensity,[53],186
same,SPOT peptide array binding signal intensity,[54],11.8
same,SPOT peptide array binding signal intensity,[55],530
same,SPOT peptide array binding signal intensity,[56],245
same,SPOT peptide array binding signal intensity,[57],228
same,SPOT peptide array binding signal intensity,[58],21
same,SPOT peptide array binding signal intensity,[59],2.5
same,SPOT peptide array binding signal intensity,[60],324
same,SPOT peptide array binding signal intensity,[61],4.25
same,SPOT peptide array binding signal intensity,[62],4
same,SPOT peptide array binding signal intensity,[63],52.5
same,SPOT peptide array binding signal intensity,[64],36.5
same,SPOT peptide array binding signal intensity,[65],18.5
same,SPOT peptide array binding signal intensity,[66],456
same,SPOT peptide array binding signal intensity,[67],4.5
same,SPOT peptide array binding signal intensity,[68],349
same,SPOT peptide array binding signal intensity,[69],85.5
same,SPOT peptide array binding signal intensity,[70],272
same,SPOT peptide array binding signal intensity,[71],124
same,SPOT peptide array binding signal intensity,[72],27
same,SPOT peptide array binding signal intensity,[73],3
same,SPOT peptide array binding signal intensity,[74],297
STPQTMRQAPKRPDA,SPOT peptide array binding signal intensity,[61],11
same,SPOT peptide array binding signal intensity,[62],6
same,SPOT peptide array binding signal intensity,[63],25
same,SPOT peptide array binding signal intensity,[64],38.8
same,SPOT peptide array binding signal intensity,[65],≤ 0
same,SPOT peptide array binding signal intensity,[66],190
same,SPOT peptide array binding signal intensity,[67],≤ 0
same,SPOT peptide array binding signal intensity,[68],384
same,SPOT peptide array binding signal intensity,[69],325
same,SPOT peptide array binding signal intensity,[70],266
same,SPOT peptide array binding signal intensity,[71],51
same,SPOT peptide array binding signal intensity,[72],25.8
same,SPOT peptide array binding signal intensity,[73],1.5
same,SPOT peptide array binding signal intensity,[74],182
